# Values joined by “and” are separate entries in the source; they are usually repeats but may differ in a detail not shown here. Equal entries are not always repeated. Active and inactive are the calls of the source. Rule for the calls: active = hit-call score of the fitted dose curve at least 0.9, where 1 is the maximum; inactive = score below 0.9.
# Read-out: Vascular cell adhesion molecule 1 (VCAM1), VCAM1 (gene 7412)
# Assay: BSK_BF4T_VCAM1: BioMAP Diversity Plus: BF4T Assay for Vascular cell adhesion molecule 1 (VCAM1) Biomarker Activity (AID 2284249)
# Settings: primary human bronchial epithelial cells with fibroblasts
# Description: BSK_BF4T is a cell-based, multiplexed-readout assay that uses bronchial epithelial cells and dermal fibroblasts, a human vascular primary cell, with measurements taken at 24 hours after chemical dosing in a microplate: 96-well plate.BSK_BF4T_VCAM1 is an assay component measured in the BSK_BF4T assay. It measures VCAM-1 antibody related to regulation of gene expression using ELISA technology.Data from the assay component BSK_BF4T_VCAM1 was analyzed at the endpoint, BSK_BF4T_VCAM1, in the positive analysis fitting direction relative to DMSO as the negative control and baseline of activity. Using a type of binding reporter, gain or loss-of-signal activity can be used to understand protein changes. To generalize the intended target to other relatable targets, this assay endpoint is annotated to the 'cell adhesion molecules' intended target family, where the subfamily is 'Immunoglobulin CAM'.
# The levels of cell surface (or secreted, indicated by the prefix "s") biomarker endpoints were measured by ELISA. Overt cytotoxicity to cells in confluent adherent cultures (all systems other than the BT system) was assessed by measuring total protein levels using sulforhodamine B (SRB) staining in parallel cultures at the time of biomarker measurements, indicated as SRB endpoints. For proliferation assays for adherent cell types, individual cell types are cultured at sub-confluence and relative cell numbers quantified by SRB staining at time points optimized for each system (48 h: 3C and CASM3C systems; 72 h: BT and HDF3CGF systems; 96 h: SAg system). SRB was performed by staining cells with 0.1% SRB after fixation with 10% TCA and reading wells at 560 nm.Viability and proliferation of PBMC (T cells) was quantified by Alamar Blue reduction for the SAg and BT systems. For PBMC viability (referred to as PBMC Cytotoxicity within the assay endpoint names), cells were plated (75,000/well in a 96-well plate) and then chemical samples added for 1 h before addition of activators, SEB and TSST-1 (20 ng/mL final concentration each). Cells were incubated for 90 h. Then, Alamar Blue (20 uL/well) (Invitrogen, Cat DAL1100) was added for 6 h, and the plates were read with a fluorescence microplate reader at 546/580 nm (excitation/emission). For PBMC proliferation, cells were plated and activated as above but incubated for only 16 h prior to addition of Alamar Blue. Plates were read after 6 h.
Structure (SMILES),outcome,AC50
O=C(O)CCC(F)(F)C(F)(F)C(F)(F)C(F)(F)C(F)(F)C(F)(F)F,inactive,–
O=S(=O)(O)C(F)(F)C(F)(F)C(F)(F)C(F)(F)C(F)(F)C(F)(F)C(F)(F)C(F)(F)C(F)(F)C(F)(F)F,inactive,–
O=C(CC(=O)C(F)(F)C(F)(F)C(F)(F)F)c1cccs1,–,20.6 µM (active) and 19.3 µM (active)
CN(CCO)S(=O)(=O)C(F)(F)C(F)(F)C(F)(F)C(F)(F)C(F)(F)C(F)(F)C(F)(F)C(F)(F)F,inactive,–
O=P(O)(O)CCC(F)(F)C(F)(F)C(F)(F)C(F)(F)C(F)(F)C(F)(F)F,inactive,–
O=C(O)CCC(F)(F)C(F)(F)C(F)(F)C(F)(F)C(F)(F)F,inactive,–
O=P(O)(O)CCC(F)(F)C(F)(F)C(F)(F)C(F)(F)C(F)(F)C(F)(F)C(F)(F)C(F)(F)F,inactive,–
CN(Cc1cnc2nc(N)nc(N)c2n1)c1ccc(C(=O)N[C@@H](CCC(=O)O)C(=O)O)cc1,inactive,–
OCC(F)(F)C(F)(F)C(F)(F)C(F)(F)C(F)(F)C(F)(F)C(F)(F)C(F)(F)C(F)(F)C(F)(F)C(F)(F)F,inactive,–
O=C(O)C(F)(F)OC(F)(F)C(F)(F)OC(F)(F)C(F)(F)OC(F)(F)C(F)(F)C(F)(F)C(F)(F)F,–,7.4 µM (active) and 6.87 µM (active)
C=CC(=O)OCCC(F)(F)C(F)(F)C(F)(F)C(F)(F)C(F)(F)C(F)(F)C(F)(F)C(F)(F)F,inactive,–
